# According to PubChem BioAssay AID602410 (Johns Hopkins Ion Channel Center, 2012):
# The whole screen tested about 340,000 compounds, of which about 2,800 (0.82%) were called active.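 How the source made its calls: active means B-score under library mean minus 4 SD, starting fluorescence ratio at most library mean plus 5 SD; inactive means the rest.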 For the sample, actives were picked, then their nearest neighbours and some compounds at random.
# Biological target: Potassium channel subfamily K member 3 (Homo sapiens) (UniProt O14649)
# Experiment: human KCNK3 channel inhibitors, primary screen, CHO cells, FluxOR thallium flux, B-score (AID 602410);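 on B-score: more negative B-score means stronger inhibition of thallium flux through KCNK3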
# Conditions: FluxOR fluorescence, at 10 µM; hits give low values
# Potassium channel subfamily K member 3 (Homo sapiens), sequence (O14649 whole entry, looked up): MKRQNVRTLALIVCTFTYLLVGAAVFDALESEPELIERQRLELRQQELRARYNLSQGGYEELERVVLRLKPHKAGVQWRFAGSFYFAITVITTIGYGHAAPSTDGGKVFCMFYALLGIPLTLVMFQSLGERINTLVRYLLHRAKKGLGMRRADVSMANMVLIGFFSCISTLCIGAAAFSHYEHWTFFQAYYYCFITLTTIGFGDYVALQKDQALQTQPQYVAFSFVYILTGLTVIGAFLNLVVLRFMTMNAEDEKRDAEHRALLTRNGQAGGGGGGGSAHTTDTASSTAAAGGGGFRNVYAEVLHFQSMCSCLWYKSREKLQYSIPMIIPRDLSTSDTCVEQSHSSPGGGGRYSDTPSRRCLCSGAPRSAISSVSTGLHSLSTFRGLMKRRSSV
row,SMILES,B-score
1,COc1ccc(C(=O)C2CCCN(Cc3ccc(C)s3)C2)cc1OC (stereo not given),inactive
2,CNCC(O)c1cc(F)c(OCc2ccccc2)c(OCc2ccccc2)c1F (stereo not given),inactive
3,CCC(=NCCCO)c1c(O)n(-c2ccc(OC)cc2)c(=O)[nH]c1=O,inactive
4,CCCCC(=O)N/N=C/c1c(O)n(CC)c(=S)n(CC)c1=O,inactive
5,CCCCCCN=C(CC)c1c(O)n(CCCC)c(=O)[nH]c1=O,-9.07 (active)
6,COc1ccccc1C1=NCc2nnc(CSC)n2-c2ccc(Cl)cc21,-9.71 (active)
7,CCCCn1c(O)c(C(CC)=NCc2ccco2)c(=O)[nH]c1=O,inactive
8,Cc1cc(C(=O)OCC(=O)Nc2c(F)cccc2F)c(C)n1C1CC1,inactive
9,CCOC(=O)C1SC2(C(F)(F)C(F)F)CC1(O)c1c(c(OC)c3occc3c1OC)O2 (stereo not given),-10.9 (active)
10,CCN1CCN(Cc2cc(OC)c3c(c2)OCO3)CC1,inactive
11,CC12CN3CC(C)(CN(C1)C3c1cccs1)C2 (stereo not given),inactive
12,Oc1cc2c(cc1CN1CCN(c3ccccc3)CC1)OCO2,inactive
13,COc1ccc(Br)cc1CNCCc1cccc(Cl)c1,inactive
14,CC(C)c1c(CN(C)C(C)Cc2ccccc2)n(C)n(-c2ccccc2)c1=O (stereo not given),inactive
15,CCOC(=O)C(O)(c1ccc(N=Cc2ccccc2O)c(C)c1)C(F)(F)F (stereo not given),inactive
